Assays:
[1] = test system: Human papillomavirus type 1a protein E7 (residues 44-93); experiment: HPV1a E7 fragment binders on microarrays, primary screen, biochemical, small-molecule microarray, residues 44-93, 635 nm fluorescence (AID 1108); details: small-molecule microarray binding, fluorescence 635 nm; higher = more signal;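 note: E7 fragment applied at 1 µg/mL in TBST for 1 h at 4 C; score combines spot fluorescence with its signal to noise ratio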
[2] = modulators of HCV replicon luciferase signal, primary screen, HCV replication inhibitor project, Huh7 cells, luciferase reporter (AID 1109); details: 48 h, higher = more signal;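 note: huh7 hepatoma cells harbouring a luciferase neomycin HCV replicon reporter; luciferase luminescence as measure of HCV replicon replication; test concentration not given here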
[3] = target: Left-right determination factor 2 (Homo sapiens) (UniProt O00292); experiment: LEFTY2 binders on small-molecule microarrays, primary screen, biochemical, small-molecule microarray, 635 nm fluorescence scan (AID 1110); details: LEFTY2 binding, higher = more signal
Chain of Left-right determination factor 2 (Homo sapiens) (O00292 whole entry, looked up): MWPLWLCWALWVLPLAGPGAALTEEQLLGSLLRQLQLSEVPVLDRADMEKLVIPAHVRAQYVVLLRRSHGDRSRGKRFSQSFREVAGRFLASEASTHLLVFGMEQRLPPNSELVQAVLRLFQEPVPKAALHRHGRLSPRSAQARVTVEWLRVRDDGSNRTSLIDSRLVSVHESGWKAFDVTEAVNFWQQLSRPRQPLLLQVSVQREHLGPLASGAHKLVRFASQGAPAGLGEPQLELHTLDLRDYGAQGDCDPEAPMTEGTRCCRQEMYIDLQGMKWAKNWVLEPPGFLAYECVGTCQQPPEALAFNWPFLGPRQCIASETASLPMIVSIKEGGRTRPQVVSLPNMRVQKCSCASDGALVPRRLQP

[4] = target: Calmodulin-1 (Homo sapiens) (UniProt P0DP23); experiment: CALM1 binders on microarrays, EGTA buffer, profiling panel, biochemical, small-molecule microarray, Cy5-labelled CALM1 (AID 1111); details: Cy5-CALM1 binding fluorescence, higher = more signal;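 note: labelled calmodulin applied in Tris saline Tween buffer holding calcium plus EGTA and DTT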
[5] = target: Calmodulin-1 (Homo sapiens) (UniProt P0DP23); experiment: calcium-bound CALM1 binders on microarrays, profiling panel, artefact control for SMM control-protein annotation, biochemical, small-molecule microarray, Cy5-labelled CALM1, plus calcium (AID 1112); details: Cy5-CALM1 binding fluorescence, higher = more signal;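 note: score merges spot fluorescence with signal to noise from triplicate slides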
[6] = small-molecule microarray binders of probe aWnt5a, primary screen, biochemical, biotinylated probe, 635/667 nm fluorescence (AID 1113); details: higher = more signal;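 note: score merges 667 nm fluorescence intensity with signal-to-noise per printed feature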
[7] = small-molecule microarray binders of probe aShh, primary screen, biochemical, biotinylated probe, 635/667 nm fluorescence (AID 1114); details: higher = more signal;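 note: probe is biotin-labelled aShh protein from a stem cell growth factor screen; measures binding of labelled protein to compounds printed on the slide; score merges feature fluorescence at 667 nm with signal-to-noise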
[8] = small-molecule microarray binders of probe aNog, primary screen, biochemical, biotinylated probe, 635/667 nm fluorescence (AID 1115); details: higher = more signal;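 note: probe is biotinylated aNog protein used at 0.15 µg/mL for 1 h at 4 C; z-score combines 667 nm fluorescence of each spot with its signal to noise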
[9] = target: Torsin-1A-interacting protein 1 (Homo sapiens) (UniProt Q5JTV8); experiment: LAP1 binders from COS7 cell lysate, primary screen, small-molecule microarray, 635/667 nm fluorescence (AID 1116); details: COS7-hLAP1 lysate binding, 635 nm fluorescence, higher = more signal
Chain of Torsin-1A-interacting protein 1 (Homo sapiens) (Q5JTV8 whole entry, looked up): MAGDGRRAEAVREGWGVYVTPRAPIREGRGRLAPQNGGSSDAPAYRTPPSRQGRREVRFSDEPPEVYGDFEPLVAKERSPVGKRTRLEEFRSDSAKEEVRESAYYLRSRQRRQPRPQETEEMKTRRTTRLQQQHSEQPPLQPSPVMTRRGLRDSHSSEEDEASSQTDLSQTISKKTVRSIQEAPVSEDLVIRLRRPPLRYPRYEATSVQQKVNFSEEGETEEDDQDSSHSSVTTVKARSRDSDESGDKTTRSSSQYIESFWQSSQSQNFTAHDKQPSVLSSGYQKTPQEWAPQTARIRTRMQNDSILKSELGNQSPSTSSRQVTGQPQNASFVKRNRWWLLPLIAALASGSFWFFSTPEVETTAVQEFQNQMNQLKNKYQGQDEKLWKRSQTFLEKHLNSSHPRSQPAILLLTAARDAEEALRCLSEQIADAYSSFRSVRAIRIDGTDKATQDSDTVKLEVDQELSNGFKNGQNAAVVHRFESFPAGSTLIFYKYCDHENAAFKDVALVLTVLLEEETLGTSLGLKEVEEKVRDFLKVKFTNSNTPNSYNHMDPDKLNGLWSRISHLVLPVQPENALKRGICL

[10] = target: Alpha-bungarotoxin (Bungarus multicinctus) (UniProt P60615); experiment: alpha-bungarotoxin binders on microarray, profiling panel, artefact control for SMM control protein annotation, biochemical, small-molecule microarray, Alexa647 label, 635/667 nm fluorescence (AID 1117); details: alpha-BTX-A647 binding fluorescence, higher = more signal
Chain of Alpha-bungarotoxin (Bungarus multicinctus) (P60615 whole entry, looked up): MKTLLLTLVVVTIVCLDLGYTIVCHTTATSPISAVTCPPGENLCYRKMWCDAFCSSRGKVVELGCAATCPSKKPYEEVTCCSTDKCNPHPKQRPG

SMILES	composite z-score [1]	z-score [2]	composite z-score [3]	composite z-score [4]	composite z-score [5]	composite z-score [6]	composite z-score [7]	composite z-score [8]	composite z-score [9]	composite z-score [10]
C[C@@]12COC[C@]13C=C(Br)[C@H](C2)[C@@]1(CO1)C3=O	-2.3	-2.64	-0.777	-0.66	-0.691	-0.176	-0.214	-0.256	-1.17	-0.455
COC(=O)[C@@]1(Cc2ccccc2)[C@H]2c3cc(C(=O)N(C)C)n(CCn4cc([N+](=O)[O-])nc4C)c3C[C@H]2CN1C(=O)c1ccccc1	1.15	-0.347	0.0356	0.437	0.361	0.0162	0.0952	0.576	2.83	0.413
O=c1cccc(-c2ccco2)o1	0.582	-0.574	0.758	-0.221	-1.23	-0.0179	0.0952	-0.0563	0.18	0.738
Cc1ccc(S[C@]2(C(=O)NC(C)C)CC(=O)N(Cc3ccccc3Cl)[C@@H]2c2ccc(CO)cc2)cc1	0.949	-1.81	-1.76	-0.142	0.214	-0.154	-0.0035	-0.429	0.98	1.07
COCCOC(=O)N1C(=O)[C@@]2(c3cc(C#CCNC(N)=O)ccc31)[C@H](c1ccc(OCCO)cc1)N1[C@H](c3ccccc3)[C@H](c3ccccc3)OC(=O)[C@H]1[C@@H]2C(N)=O	1.33	-0.106	0.437	0.741	0.585	-0.089	0.225	0.54	0.803	0.667
CN1C=C(C(=O)OCCS(C)(=O)=O)C(C(=O)OCCS(C)(=O)=O)=CC(c2ccc(CO)cc2)=CC1c1cccs1 (stereo not given)	0.229	0.19	0.0843	-0.165	-0.388	-0.0405	0.0062	0.304	1.46	0.821
O=C1C[C@@](C(=O)NCc2ccccc2)(c2ccc([N+](=O)[O-])cc2)[C@@H](c2ccc(CO)cc2I)N1CC12CC3CC(CC(C3)C1)C2	1.39	-3.32	0.591	0.387	0.0818	-0.0529	-0.152	-0.131	0.903	1.02
COC(=O)C1=CC(CCCO)=CC(C)N(Cc2cccc(OC(F)(F)F)c2)C=C1C(=O)OC (stereo not given)	1.35	-0.307	-0.708	1.02	1.15	-0.0643	0.0929	0.716	0.595	0.498
CN(C)C(=O)[C@@]1(Cc2ccccc2)COC(c2ccc(OCCCO)cc2)=N1	-0.112	-1.4	-0.906	0.153	0.369	-0.319	0.0526	-0.646	2	-0.579
CCCCCN1CC=CC23O[C@@H]4/C=C\CCC(C)OC(=O)C4[C@H]2C(=O)N(CCCCCCO)[C@@H]3C1=O (stereo not given in full)	0.342	0.499	-0.78	-0.384	0.369	-0.202	-0.0146	-0.12	0.171	-0.267
C=C(/C(=C/C[C@@H](OC(C)=O)c1ccc(CO)o1)c1cc(C(=O)OC)ccc1OC)C(C)C	0.443	-0.9	0.192	0.189	-0.657	0.0251	0.216	0.141	-0.144	-0.0861
C=C(C)C1CCC(C(O)C2C=CC3C(=O)N(C)C(=O)C3N2Nc2cc(OC)c(OC)c(OC)c2)CC1 (stereo not given)	1.4	-0.355	0.428	0.655	-0.157	0.0101	-0.0243	0.993	-0.161	1.26
[N-]=[N+]=NCc1ccccc1C[C@]1(C(=O)N2CCOCC2)COC(c2ccc(OCCCO)cc2)=N1	1.01	-1.54	-0.305	2.35	0.822	0.168	0.0326	1.87	2.22	0.326
CO[C@H]1O[C@H](CO)[C@@H](OC(=O)c2ccc(Br)cc2)[C@@H]2OC(=O)[C@H](Cc3ccccc3)C/C=C/C[C@@H](Cc3ccccc3)C(=O)O[C@@H]12	0.79	-3.01	0.109	0.575	-0.662	-0.275	-0.23	-0.542	0.706	0.142
COCCOC(=O)N1C(=O)[C@@]2(c3ccccc31)[C@H](c1ccccc1OCCO)N1[C@H](c3ccccc3)[C@H](c3ccccc3)OC(=O)[C@H]1[C@@H]2C(=O)N1CCCCCCC1	1.53	-3.17	1.73	2.8	1.47	1.5	3.37	3.61	5.43	3.1
C=C(COC)/C(=C/C[C@@H](OC(C)=O)c1ccc(CO)o1)c1cc(C(=O)OC)ccc1OC	0.531	-1.45	-0.0379	-0.177	-0.9	-0.096	0.479	0.184	-0.315	0.202
C=CCNC(=O)[C@H]1[C@@H]2C(=O)O[C@@H](c3ccccc3)[C@@H](c3ccccc3)N2[C@@H](c2ccc(OCCO)cc2)[C@]12C(=O)Nc1ccc(C#CCNC(N)=O)cc12	0.0863	-0.587	0.192	1.41	1.15	-0.0009	0.163	0.85	0.311	2.07
COc1ccc(C(O)C2C=CC3C(=O)N(c4ccccc4)C(=O)C3N2Nc2ccccc2F)cc1 (stereo not given)	0.726	-0.139	-0.591	0.528	0.062	-0.0991	0.0062	0.853	0.982	1.01
CN1C(=O)C2C=CC(C(O)c3ccc(I)cc3)N(Nc3ccccc3)C2C1=O (stereo not given)	1.33	0.132	0.136	1.63	0.544	0.172	0.36	0.551	0.0151	1.26
C=C(C(=O)CC[C@H](OC(=O)c1ccccc1-c1ccccc1C(=O)O)c1ccccc1OCCO)C(C)C	0.649	-1.59	0.346	-0.246	-0.4	-0.0573	0.108	0.0718	1.31	1.26
COc1ccc(NC(=O)O[C@H]2[C@@H]3OC(=O)[C@H](Cc4cccc(Br)c4)C/C=C/C[C@@H](Cc4cccc(Br)c4)C(=O)O[C@H]3[C@@H](OC)O[C@@H]2CO)cc1	0.277	0.714	0.601	0.492	-0.062	-0.027	0.235	0.325	0.882	0.526
